Laboratory results from PubChem BioAssay (NCI).
The panel holds about 83,000 compounds, 20% with a hit somewhere; the sample as a whole holds those more often.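 Interpretation: 100, growth as untreated; towards 0, rising growth inhibition; 0, no net growth; 0 to -100, cell death. Compounds scoring below 10 were considered active.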 Unmarked numbers belong to inactive results. The source made the active and inactive calls.

Legend:
Test in all cases: NCI-60 one-dose screen, 48 h (100 = growth as untreated, 0 = no growth, -100 = all killed)
Settings in all cases: 10 µM unless noted
NCI-H23 lung = system: NCI-H23 lung
NCI-H226 lung = system: NCI-H226 lung
NCI-H322M lung = system: NCI-H322M lung
HOP-62 NSCLC = system: HOP-62 NSCLC
NCI-H460 lung = system: NCI-H460 lung
HOP-92 NSCLC = system: HOP-92 NSCLC
NCI-H522 lung = system: NCI-H522 lung
A549/ATCC NSCLC = system: A549/ATCC NSCLC
786-0 renal = system: 786-0 renal
COLO 205 colon = system: COLO 205 colon
DU-145 prostate = system: DU-145 prostate
K-562 leukemia = system: K-562 leukemia
MALME-3M melanoma = system: MALME-3M melanoma
MDA-MB-231 breast = system: MDA-MB-231 breast
RXF 393 renal = system: RXF 393 renal
SF-268 CNS = system: SF-268 CNS
SF-295 CNS = system: SF-295 CNS
SF-539 CNS = system: SF-539 CNS
UACC-257 melanoma = system: UACC-257 melanoma
M14 melanoma = system: M14 melanoma

Structure (SMILES) | growth (NCI-H23 lung) | growth (NCI-H226 lung) | growth (NCI-H322M lung) | growth (HOP-62 NSCLC) | growth (NCI-H460 lung) | growth (HOP-92 NSCLC) | growth (NCI-H522 lung) | growth (A549/ATCC NSCLC) | growth (786-0 renal) | growth (COLO 205 colon) | growth (DU-145 prostate) | growth (K-562 leukemia) | growth (MALME-3M melanoma) | growth (MDA-MB-231 breast) | growth (RXF 393 renal) | growth (SF-268 CNS) | growth (SF-295 CNS) | growth (SF-539 CNS) | growth (UACC-257 melanoma) | growth (M14 melanoma)
O=C(Nc1ccncc1)C(=O)c1cn(S(=O)(=O)c2ccc(Br)cc2)c2ccccc12 | 46.9% | 77.8% | 97.1% | 44.7% | 68.4% | 48.6% | 18.3% | 75.6% | 54.9% | 103% | 62.6% | 26.5% | 49.6% | 43% | 60.1% | 52.2% | 29.6% | 43.8% | 69.4% | 31.6%
C=C(C)[C@@H]1C[C@@H]2Cc3cc(Cl)ccc3N1O2 | 99.8% | 101% | 111% | 93.4% | 102% | 25.2% | 116% | 95.4% | 102% | 105% | 123% | 97.7% | 91.4% | 99.2% | 104% | 106% | 108% | 99.6% | 102% | 95.3%
COC1=C(OC)C(=O)C(CCCCCCCCCC[P+](c2ccccc2)(c2ccccc2)c2ccccc2)=C(C)C1=O | -8.24% (active) | -19.5% (active) | -17.9% (active) | -19.5% (active) | -52.1% (active) | -47.3% (active) | 2.62% (active) | -4.09% (active) | -57.8% (active) | -93.3% (active) | 6.01% (active) | -48.9% (active) | -86.3% (active) | -39.6% (active) | -56.7% (active) | -61.6% (active) | -52.6% (active) | -25.1% (active) | -61.2% (active) | 
C=C1C(=O)O[C@H]2[C@H]1CC/C(Cn1cc(CNC(=O)c3cc4ccccc4[nH]3)nn1)=C\CC[C@@]1(C)O[C@@H]21 | 84.1% | 101% | 94.7% | 101% | 101% | 32.2% | -65% (active) | 93.4% | 66.1% | -34.4% (active) | 52.2% | 2.12% (active) | 0.0965% (active) | 60.9% | 24.5% | 68.5% | 110% | 6.92% (active) | 61.7% | 57.8%
O=[N+]([O-])c1cc(Cl)c2[nH]c3c(Cl)cc([N+](=O)[O-])cc3c2c1 | 9.08% (active) | -0.747% (active) | -0.868% (active) | 15.3% | -15.8% (active) | -14.3% (active) | -44% (active) | -42% (active) | 8.87% (active) | -73.6% (active) | 22.9% | 3.44% (active) | -16.5% (active) | -30.3% (active) | 12.4% | 12.9% | -35.5% (active) | 23.8% | -52.2% (active) | 16.3%
CC(C)(C)Nc1c(-c2cccs2)nc2ncccn12 | 96.6% | 90.6% | 98.7% | 104% | 102% | 98.8% | 80.3% | 98.1% | 104% | 110% | 105% | 86.5% | 99.9% | 108% | 98.9% | 97.5% | 99.5% | 97.5% | 90.5% | 106%
COc1cccc(-c2cc3c(O)cc(C#N)cc3[nH]2)c1 | 92.5% | 101% | 85.4% | 108% | 96.9% | 113% | 80.2% | 94.6% | 90.5% | 115% | 101% | 82.5% | 100% | 73% | 112% | 98.9% | 90.6% | 85.5% | 86.9% | 86.6%
CCOC(=O)c1cn2c3c(cc(C)cc3c1=O)C(=O)/C(=C/c1ccccc1)C2 | 108% | 94% | 96.9% | 79.2% | 104% | 57.1% | 75.8% | 89.1% | 82.7% | 93.4% | 106% | 79.7% | 112% | 87.2% | 74.6% | 95.7% | 92.6% | 87.8% | 78.4% | 101%
NC(=O)c1c(NC(=S)Nc2ccc(OC(F)(F)F)cc2)sc2c1CCC1(C2)OCCO1 | 94.7% | 92.9% | 89.2% | 99.9% | 99.1% | 96.3% | 83% | 97.3% | 98.5% | 108% | 112% | 94.6% | 109% | 98.9% | 116% | 103% | 93.4% | 99% | 97.1% | 97.2%
Cc1cc(N/N=C/c2nc(-c3ccccc3)oc2C)c2cc(Cl)ccc2n1 | -19.6% (active) | 81.4% | -54.8% (active) | 10.5% | -78.3% (active) | -61.9% (active) | -59.4% (active) | -76.8% (active) | -83.1% (active) | -71.9% (active) | -31.3% (active) | -29.3% (active) | -88.9% (active) | -95.1% (active) | -88.3% (active) | -60.3% (active) | -85% (active) | 8.72% (active) | 106% | -87.4% (active)
CCCN=C1NC(=O)/C(=C/c2nc(-c3ccc(OC)cc3)n3ccccc23)S1 | 77.9% | 84.6% | 82.5% | 98.8% | 37.4% | 106% | 88.1% | 73.3% | 58.5% | 109% | 38.9% | 91.6% | 95.3% | 55.9% | 54.6% | 76.2% | 124% | 95.4% | 110% | 
O=C(Nc1ccc(Cl)c(Cl)c1)NS(=O)(=O)c1cnccc1Oc1ccc(F)cc1 | 39.3% | 74.9% | 89.2% | 80.6% | 44.6% | 52.7% | 20.2% | 28% | 83.9% | 90.4% | 78.5% | 19.6% | 41.2% | 93.9% | 38% | 80.7% | 13.7% | 90.1% | -7.26% (active) | 
O=c1[nH]c(NCc2ccccc2)nc2nc(Nc3ccc(NC(=S)Nc4ccccc4)cc3)nc(-c3ccc(O)cc3O)c12 | 99.4% | 89.6% | 140% | 105% | 109% | 89.5% | 54.2% | 41.6% | 104% | 110% | 116% | 63.3% | 103% | 90.2% | 81.4% | 96% | 147% | 108% | 39.7% | 
COc1cc(-c2nc(N=Nc3c(O)[nH]c4ccc(Br)cc34)[nH]c(=O)c2C#N)cc(OC)c1OC | 102% | 84.1% | 99.4% | 105% | 104% | 92.8% | 84.9% | 99.4% | 99.8% | 114% | 103% | 90.9% | 94.9% | 93.9% | 102% | 101% | 91.1% | 96% | 91.9% | 97.1%
CN(CCCCN(C[C@H]1Cc2ncccc2CN1)[C@H]1CCCc2cccnc21)C1CCC(F)(F)CC1 | 107% | 78.4% | 95.5% | 68.2% | 99.5% | 70.5% | 89.6% | 84% | 82.5% | 87.8% | 97.9% | 72.3% | 153% | 65.7% | 89.9% | 87.8% | 96.5% | 99.2% | 89.2% | 101%
C/C(=N/NC(=S)Nc1ccccc1)c1nc2ccc(Cl)cc2[nH]1 | -45.3% (active) | -42.4% (active) | -40.4% (active) | -97.1% (active) | -66.6% (active) | -68.8% (active) | -93.4% (active) | -10.9% (active) | -47.6% (active) | -89.3% (active) | -99.1% (active) | -9.4% (active) | -74% (active) | -21.4% (active) | -91.5% (active) | -89.6% (active) | -58.6% (active) | -72.1% (active) | -94.9% (active) | 
